# Hits are enriched below; roughly 1.2% of the tested compounds scored in any of these assays.
# COUP-TFII inh – NR2F2 (human) inhibition, primary screen. HEK293T NGFI-A luciferase reporter, luminescence. inhibition, % at 8.6 µM. 370,000 compounds, 0.7% hits. AID 686940;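 active means inhibition above a per-plate cutoff, mean inhibition of test wells between control levels plus 3 SD, cut at about 38% in these data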;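 further: cells cotransfected with COUP-TFII expression vector driving the NGFI-A reporter; 0% = median of COUP-TF2 test wells and 100% = reporter-only cells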
# NCOA1 inh – inhibitors of human steroid receptor coactivator 1 (SRC1). HEK293 GAL4-SRC1 luciferase reporter, luminescence. inhibition, % at 3.6 µM. 360,000 compounds, 0.12% hits. Q15788;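 active means inhibition above the campaign mean plus 3 SD, with each screening campaign given its own cutoff, cut at about 60% in these data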;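 further: 0% = DMSO treated cells and 100% = gossypol at 36 µM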
# Gli-Sufu block – blocks Gli-Sufu signaling in a luciferase reporter | Sufu-KO-LIGHT fibroblasts, Gli luciferase reporter luminescence | inhibition, % at 5 µM | 340,000 compounds, 0.74% hits;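 active means inhibition above about 55%, limit read from the data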;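 further: 0% = DMSO-treated cells and 100% = wells with medium but no cells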
# LRH-1 inv ag – inverse agonists of human LRH-1 (NR5A2); O00482; HEK293T StAR-luciferase reporter, LRH-1 transfected, 24 h; inhibition, % at 3.6 µM; 360,000 compounds, 0.13% hits;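 active means inhibition above the mean inhibition of all tested compounds plus 3 SD, cut at about 73% in these data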;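 further: 0% = DMSO wells and 100% = reporter-only cells lacking LRH-1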
# Target sequence (O00482 whole entry, looked up): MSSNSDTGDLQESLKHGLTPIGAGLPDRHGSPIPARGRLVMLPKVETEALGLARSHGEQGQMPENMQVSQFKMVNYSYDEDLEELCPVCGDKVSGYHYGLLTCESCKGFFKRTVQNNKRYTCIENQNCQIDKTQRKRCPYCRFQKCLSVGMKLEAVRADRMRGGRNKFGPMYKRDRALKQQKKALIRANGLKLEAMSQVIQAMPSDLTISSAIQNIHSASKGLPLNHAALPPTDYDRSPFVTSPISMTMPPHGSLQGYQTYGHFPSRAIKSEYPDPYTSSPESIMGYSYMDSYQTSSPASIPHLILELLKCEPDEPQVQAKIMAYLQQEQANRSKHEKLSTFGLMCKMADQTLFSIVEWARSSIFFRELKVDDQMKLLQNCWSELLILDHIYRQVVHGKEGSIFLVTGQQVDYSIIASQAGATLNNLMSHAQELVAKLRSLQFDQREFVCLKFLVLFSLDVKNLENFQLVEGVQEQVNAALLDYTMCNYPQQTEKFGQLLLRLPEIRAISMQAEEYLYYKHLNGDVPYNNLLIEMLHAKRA
# NCOA2 inhibitor – human SRC2 (NCOA2) inhibition; Q15596; HEK293 GAL4-SRC2 luciferase reporter, luminescence; inhibition, % at 9 µM; 370,000 compounds, 0.17% hits;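 active means inhibition above the mean inhibition of all tested compounds plus 3 SD, set per campaign, cut at about 52% in these data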;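 further: 0% = DMSO treated cells and 100% = cells given Gossypol at 36 µM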
# SRC3 inh – inhibits human SRC3 coactivator; inhibition, % at 3.6 µM; Q9Y6Q9; 360,000 compounds, 0.17% hits; HEK293 GAL4-SRC3 luciferase reporter, luminescence;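 active means inhibition above a per-campaign cutoff, the mean of all compounds plus 3 SD, cut at about 60% in these data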;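 further: 0% = DMSO-treated cells and 100% = gossypol-treated cells at 36 µM; higher means less SRC3-driven luciferase light from the GAL4 reporter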
# VP16 Luc counter – VP16 inhibition counter-screen for COUP-TFII | shares compounds with COUP-TFII inh | HEK293 Gal4-VP16 luciferase reporter, luminescence | inhibition, % at 8.5 µM | 2,500 compounds, 25% hits; in the data active means inhibition above about 13%
# NR2F2 inh conf – COUP-TFII (NR2F2) inhibition, confirmation assay. inhibition, % at 8.5 µM. HEK293 NGFI-A luciferase reporter, luminescence. 2,500 compounds, 45% hits. shares compounds with COUP-TFII inh. AID 687008;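 active means mean inhibition over three repeats above a set limit taken from the earlier primary screen, cut at about 38% in these data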;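 further: 100% = cells given the luciferase reporter alone without the COUP-TF2 vector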
# * = called active by the depositor; . = not tested or not shown.
SMILES,COUP-TFII inh,NCOA1 inh,Gli-Sufu block,LRH-1 inv ag,NCOA2 inhibitor,SRC3 inh,VP16 Luc counter,NR2F2 inh conf
NC(=O)c1cn(C2OC(CO)C(O)C2O)c2ncnc(N)c12 (configuration not stated),72*,91*,87*,98*,62*,89*,56*,86*
CN(C)c1ccc(-[n+]2c(-c3ccccc3)cc(-c3ccccc3)cc2-c2ccccc2)cc1,86*,59,90*,90*,-2,82*,27*,90*
Cn1c(=O)c2c(ncn2CCCl)n(C)c1=O,8,0,6,5,-17,-1,.,.
Cc1ccc2c(c1)Oc1ccccc1N=C2,-4,6,.,-2,-20,2,.,.
Cc1ccccc1-[n+]1c(-c2ccccc2)cc(-c2ccccc2)cc1-c1ccccc1,68*,44,77*,70,30,67*,22*,77*
COC(=O)C1=C(c2ccc(-c3ccccc3)c(F)c2)C[C@@H]2CC[C@H]1N2C(=O)N1CCOCC1,71*,29,20,40,25,30,-9,36
COC(=O)C1=C(c2ccc(-c3ccccc3)c(F)c2)C[C@@H]2CC[C@H]1N2C(=O)N1CCCC1,67*,5,26,40,19,12,-5,47*
COC1CC=C2CCN3CCC4=C(CC(=O)OC4)C23C1 (configuration not stated),-16,.,.,.,-11,.,.,.
COC(=O)C[C@]1(C(=O)OC)CN(C#N)N(c2ccc(Cl)cc2)C12c1ccccc1-c1ccccc12,102*,2,38,45,91*,67*,.,.

# Screening data (PubChem BioAssay)
